How the values were obtained:
Assay in all cases: log2 ratio of Biotin-Ahx-Ub-VS probe labelling (fragment/DMSO); higher = less target engagement (more negative = stronger competition), active = hit call of the paper (q ≤ 0.05, log2 ratio ≤ -1)
Conditions in all cases: compound concentration: 200 uM; treatment time: 3 h
[1] = molecular target: T1, USP42 (UniProt Q9H9J4)
T1 sequence (whole entry): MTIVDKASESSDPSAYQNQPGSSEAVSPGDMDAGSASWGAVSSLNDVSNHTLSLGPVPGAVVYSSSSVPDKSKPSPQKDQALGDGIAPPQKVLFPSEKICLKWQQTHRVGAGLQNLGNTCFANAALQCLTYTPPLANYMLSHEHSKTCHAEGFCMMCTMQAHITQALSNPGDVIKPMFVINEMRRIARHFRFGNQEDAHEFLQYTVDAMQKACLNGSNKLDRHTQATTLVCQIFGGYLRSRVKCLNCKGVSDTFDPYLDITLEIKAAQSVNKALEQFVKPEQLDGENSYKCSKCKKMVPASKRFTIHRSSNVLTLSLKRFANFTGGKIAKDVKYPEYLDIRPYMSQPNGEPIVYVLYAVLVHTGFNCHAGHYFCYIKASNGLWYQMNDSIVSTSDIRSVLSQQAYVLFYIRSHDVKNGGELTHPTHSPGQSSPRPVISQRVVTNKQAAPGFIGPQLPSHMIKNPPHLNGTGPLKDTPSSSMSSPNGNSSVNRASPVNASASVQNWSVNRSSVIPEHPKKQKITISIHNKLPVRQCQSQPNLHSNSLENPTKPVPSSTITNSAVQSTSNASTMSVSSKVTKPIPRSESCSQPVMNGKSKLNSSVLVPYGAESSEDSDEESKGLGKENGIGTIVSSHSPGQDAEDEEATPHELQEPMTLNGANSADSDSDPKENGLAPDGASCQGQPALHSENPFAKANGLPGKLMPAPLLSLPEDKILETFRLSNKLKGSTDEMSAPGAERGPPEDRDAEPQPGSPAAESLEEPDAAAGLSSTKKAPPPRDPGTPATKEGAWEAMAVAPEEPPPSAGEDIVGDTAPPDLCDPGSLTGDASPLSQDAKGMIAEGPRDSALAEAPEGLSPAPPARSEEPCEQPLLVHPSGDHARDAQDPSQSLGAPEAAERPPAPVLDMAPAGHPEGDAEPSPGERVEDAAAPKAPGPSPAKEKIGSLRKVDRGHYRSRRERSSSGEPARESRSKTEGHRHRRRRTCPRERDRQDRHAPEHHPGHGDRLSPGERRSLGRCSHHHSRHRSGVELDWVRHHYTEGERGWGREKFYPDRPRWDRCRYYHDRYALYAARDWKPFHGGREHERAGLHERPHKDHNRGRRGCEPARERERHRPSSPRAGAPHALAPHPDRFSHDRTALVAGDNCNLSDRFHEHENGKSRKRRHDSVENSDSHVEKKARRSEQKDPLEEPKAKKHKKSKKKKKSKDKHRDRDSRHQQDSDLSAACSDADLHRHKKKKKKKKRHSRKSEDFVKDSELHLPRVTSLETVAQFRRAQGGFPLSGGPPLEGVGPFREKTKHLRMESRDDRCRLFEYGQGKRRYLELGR
In short: (§1)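 HEK293T lysate (495 µg per sample, in Tris/CHAPS/IGEPAL buffer with protease inhibitors) was treated in triplicate with fragment at 200 µM or with DMSO for 3 h. It was then treated with Biotin-Ahx-Ub-VS (0.5 µM final) for 1 h. Labelled DUBs were NeutrAvidin-enriched, digested with LysC and trypsin, and run by diaPASEF LC-MS/MS. Spectronaut label-free quantities were global-median-normalised. Values are average log2 ratios fragment/DMSO by unpaired t-test, using proteins with ≥2 unique peptides.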

[2] = molecular target: USP46 (UniProt P62068)
In short: as §1

[3] = molecular target: T2, USP47 (UniProt Q96K76)
T2 sequence (whole entry): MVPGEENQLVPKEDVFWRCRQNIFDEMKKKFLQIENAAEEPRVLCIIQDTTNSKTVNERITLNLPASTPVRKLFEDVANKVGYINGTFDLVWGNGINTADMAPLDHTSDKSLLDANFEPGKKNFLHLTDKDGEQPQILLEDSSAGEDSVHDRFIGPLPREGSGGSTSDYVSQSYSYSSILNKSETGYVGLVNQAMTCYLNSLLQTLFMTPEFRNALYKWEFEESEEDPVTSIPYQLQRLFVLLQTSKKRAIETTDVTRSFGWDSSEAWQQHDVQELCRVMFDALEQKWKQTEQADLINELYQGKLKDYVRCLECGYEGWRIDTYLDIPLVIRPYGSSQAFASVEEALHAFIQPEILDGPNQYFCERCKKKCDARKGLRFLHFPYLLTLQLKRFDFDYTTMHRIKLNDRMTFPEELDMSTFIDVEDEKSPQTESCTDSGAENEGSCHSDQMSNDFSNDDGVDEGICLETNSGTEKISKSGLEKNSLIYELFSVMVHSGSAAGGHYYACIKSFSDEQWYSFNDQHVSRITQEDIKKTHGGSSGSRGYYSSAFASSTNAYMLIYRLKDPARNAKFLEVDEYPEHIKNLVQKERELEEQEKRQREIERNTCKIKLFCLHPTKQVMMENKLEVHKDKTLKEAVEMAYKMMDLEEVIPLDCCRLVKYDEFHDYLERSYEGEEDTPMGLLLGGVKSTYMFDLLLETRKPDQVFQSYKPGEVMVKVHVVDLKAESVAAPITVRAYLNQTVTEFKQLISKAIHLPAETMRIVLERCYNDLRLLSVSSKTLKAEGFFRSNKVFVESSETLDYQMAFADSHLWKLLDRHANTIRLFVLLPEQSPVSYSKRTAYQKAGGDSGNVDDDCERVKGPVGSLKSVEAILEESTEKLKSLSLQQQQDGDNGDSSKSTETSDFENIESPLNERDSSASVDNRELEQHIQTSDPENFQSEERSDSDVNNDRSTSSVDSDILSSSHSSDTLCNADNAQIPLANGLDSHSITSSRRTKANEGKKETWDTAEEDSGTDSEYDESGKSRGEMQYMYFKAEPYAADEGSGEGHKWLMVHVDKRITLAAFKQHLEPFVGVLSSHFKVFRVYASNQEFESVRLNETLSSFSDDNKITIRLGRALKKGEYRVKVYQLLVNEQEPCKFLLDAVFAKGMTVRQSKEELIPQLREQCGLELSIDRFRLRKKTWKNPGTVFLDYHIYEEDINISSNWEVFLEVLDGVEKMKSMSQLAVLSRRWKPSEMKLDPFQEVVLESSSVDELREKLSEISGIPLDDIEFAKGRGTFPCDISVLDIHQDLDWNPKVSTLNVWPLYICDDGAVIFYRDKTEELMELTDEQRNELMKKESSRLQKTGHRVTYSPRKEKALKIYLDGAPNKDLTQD
In short: as §1

[4] = molecular target: T3, USP48 (UniProt Q86UV5)
T3 sequence (whole entry): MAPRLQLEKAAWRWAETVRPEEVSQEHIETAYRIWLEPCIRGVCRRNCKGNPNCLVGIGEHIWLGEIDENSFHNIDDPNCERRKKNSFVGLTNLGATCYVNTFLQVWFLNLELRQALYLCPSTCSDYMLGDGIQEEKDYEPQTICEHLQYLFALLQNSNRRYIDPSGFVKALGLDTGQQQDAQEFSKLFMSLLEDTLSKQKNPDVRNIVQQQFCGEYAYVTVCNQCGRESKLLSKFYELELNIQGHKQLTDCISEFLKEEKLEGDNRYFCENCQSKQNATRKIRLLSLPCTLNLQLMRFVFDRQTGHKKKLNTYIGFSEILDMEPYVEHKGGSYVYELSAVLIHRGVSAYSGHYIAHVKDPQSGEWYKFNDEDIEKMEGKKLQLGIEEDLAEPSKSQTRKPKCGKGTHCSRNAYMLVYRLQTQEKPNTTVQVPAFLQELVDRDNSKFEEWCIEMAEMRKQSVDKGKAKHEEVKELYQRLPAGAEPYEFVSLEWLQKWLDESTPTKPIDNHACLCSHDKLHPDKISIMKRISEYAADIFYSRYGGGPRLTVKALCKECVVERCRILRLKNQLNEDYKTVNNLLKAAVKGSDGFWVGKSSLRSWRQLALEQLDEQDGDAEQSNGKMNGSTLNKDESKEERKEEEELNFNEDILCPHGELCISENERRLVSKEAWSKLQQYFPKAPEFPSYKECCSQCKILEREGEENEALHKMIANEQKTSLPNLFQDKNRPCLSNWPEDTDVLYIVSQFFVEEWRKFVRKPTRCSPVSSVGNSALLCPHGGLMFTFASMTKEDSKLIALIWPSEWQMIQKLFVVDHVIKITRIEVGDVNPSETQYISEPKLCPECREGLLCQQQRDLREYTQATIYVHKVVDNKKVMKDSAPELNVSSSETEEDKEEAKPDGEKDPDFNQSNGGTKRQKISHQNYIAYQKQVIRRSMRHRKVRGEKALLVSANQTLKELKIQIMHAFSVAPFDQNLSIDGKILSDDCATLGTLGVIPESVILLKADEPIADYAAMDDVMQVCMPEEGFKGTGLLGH
In short: as §1

[5] = molecular target: T4, USP5 (UniProt P45974)
T4 sequence (whole entry): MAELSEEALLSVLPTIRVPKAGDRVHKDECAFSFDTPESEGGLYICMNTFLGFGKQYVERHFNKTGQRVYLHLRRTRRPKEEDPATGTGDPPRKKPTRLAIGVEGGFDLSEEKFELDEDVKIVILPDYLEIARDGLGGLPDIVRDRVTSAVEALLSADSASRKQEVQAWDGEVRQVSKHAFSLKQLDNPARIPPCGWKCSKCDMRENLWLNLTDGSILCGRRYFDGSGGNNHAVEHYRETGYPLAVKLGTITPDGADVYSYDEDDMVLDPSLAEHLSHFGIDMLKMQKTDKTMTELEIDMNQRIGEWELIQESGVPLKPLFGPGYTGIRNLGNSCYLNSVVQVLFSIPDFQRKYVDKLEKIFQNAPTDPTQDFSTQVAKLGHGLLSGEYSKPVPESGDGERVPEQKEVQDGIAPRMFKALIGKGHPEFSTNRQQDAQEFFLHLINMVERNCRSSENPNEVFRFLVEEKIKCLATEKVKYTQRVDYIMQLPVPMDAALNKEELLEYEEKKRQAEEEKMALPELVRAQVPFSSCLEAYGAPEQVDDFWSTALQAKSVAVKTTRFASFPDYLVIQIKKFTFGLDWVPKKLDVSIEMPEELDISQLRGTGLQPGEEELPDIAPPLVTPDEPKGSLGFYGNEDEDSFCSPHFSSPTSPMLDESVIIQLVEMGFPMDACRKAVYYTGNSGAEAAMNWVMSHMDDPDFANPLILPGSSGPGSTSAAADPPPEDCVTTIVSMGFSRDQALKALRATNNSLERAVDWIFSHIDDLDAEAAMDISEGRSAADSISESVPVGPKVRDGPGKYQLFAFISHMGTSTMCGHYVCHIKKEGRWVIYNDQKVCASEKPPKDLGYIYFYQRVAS
In short: as §1

[6] = molecular target: USP54 (UniProt Q70EL1)
In short: as §1

[7] = molecular target: USP7 (UniProt Q93009)
In short: as §1

[8] = molecular target: T5, USP8 (UniProt P40818)
T5 sequence (whole entry): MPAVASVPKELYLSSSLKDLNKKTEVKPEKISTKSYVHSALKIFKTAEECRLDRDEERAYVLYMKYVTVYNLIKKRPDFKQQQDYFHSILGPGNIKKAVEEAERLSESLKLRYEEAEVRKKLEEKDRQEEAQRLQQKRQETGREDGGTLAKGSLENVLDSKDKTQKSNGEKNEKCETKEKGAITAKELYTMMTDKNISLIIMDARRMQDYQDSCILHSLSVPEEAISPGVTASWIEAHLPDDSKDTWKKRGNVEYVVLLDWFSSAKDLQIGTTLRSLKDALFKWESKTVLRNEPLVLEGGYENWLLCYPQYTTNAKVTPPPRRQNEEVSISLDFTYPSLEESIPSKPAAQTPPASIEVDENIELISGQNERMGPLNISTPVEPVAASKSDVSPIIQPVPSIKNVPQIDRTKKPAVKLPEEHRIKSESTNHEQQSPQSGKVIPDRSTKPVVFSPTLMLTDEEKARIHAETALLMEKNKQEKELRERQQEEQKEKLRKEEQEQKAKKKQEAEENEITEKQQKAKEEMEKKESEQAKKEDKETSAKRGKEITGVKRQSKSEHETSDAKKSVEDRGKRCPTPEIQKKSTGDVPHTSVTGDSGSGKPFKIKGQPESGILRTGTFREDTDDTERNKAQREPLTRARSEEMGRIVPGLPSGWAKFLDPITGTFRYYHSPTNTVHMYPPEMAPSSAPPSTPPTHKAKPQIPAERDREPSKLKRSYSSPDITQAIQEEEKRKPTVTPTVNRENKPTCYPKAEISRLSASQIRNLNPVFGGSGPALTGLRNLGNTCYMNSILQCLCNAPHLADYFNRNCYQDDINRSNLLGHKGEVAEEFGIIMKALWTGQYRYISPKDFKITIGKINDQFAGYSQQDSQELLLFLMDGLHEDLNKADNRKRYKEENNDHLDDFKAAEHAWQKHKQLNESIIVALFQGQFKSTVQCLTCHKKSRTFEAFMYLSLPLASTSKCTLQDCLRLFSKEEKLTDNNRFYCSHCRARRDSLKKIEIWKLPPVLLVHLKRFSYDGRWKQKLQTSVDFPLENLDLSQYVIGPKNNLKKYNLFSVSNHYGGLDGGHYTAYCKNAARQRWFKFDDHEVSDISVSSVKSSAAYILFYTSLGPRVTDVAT
In short: as §1

[9] = molecular target: USP9X (UniProt Q93008)
In short: as §1

[10] = molecular target: UniProt O00487
In short: as §1

Measured: log2 ratio of Biotin-Ahx-Ub-VS probe labelling

UniProt O00487, sequence (O00487 whole entry): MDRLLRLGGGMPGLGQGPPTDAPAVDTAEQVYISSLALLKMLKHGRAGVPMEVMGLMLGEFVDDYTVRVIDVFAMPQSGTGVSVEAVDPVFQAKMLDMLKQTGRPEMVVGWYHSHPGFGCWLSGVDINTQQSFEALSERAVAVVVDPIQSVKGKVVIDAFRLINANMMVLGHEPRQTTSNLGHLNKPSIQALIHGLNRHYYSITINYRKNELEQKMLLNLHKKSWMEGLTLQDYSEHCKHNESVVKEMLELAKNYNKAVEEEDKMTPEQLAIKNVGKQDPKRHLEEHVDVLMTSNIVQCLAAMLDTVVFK
USP7, sequence (Q93009 whole entry, looked up): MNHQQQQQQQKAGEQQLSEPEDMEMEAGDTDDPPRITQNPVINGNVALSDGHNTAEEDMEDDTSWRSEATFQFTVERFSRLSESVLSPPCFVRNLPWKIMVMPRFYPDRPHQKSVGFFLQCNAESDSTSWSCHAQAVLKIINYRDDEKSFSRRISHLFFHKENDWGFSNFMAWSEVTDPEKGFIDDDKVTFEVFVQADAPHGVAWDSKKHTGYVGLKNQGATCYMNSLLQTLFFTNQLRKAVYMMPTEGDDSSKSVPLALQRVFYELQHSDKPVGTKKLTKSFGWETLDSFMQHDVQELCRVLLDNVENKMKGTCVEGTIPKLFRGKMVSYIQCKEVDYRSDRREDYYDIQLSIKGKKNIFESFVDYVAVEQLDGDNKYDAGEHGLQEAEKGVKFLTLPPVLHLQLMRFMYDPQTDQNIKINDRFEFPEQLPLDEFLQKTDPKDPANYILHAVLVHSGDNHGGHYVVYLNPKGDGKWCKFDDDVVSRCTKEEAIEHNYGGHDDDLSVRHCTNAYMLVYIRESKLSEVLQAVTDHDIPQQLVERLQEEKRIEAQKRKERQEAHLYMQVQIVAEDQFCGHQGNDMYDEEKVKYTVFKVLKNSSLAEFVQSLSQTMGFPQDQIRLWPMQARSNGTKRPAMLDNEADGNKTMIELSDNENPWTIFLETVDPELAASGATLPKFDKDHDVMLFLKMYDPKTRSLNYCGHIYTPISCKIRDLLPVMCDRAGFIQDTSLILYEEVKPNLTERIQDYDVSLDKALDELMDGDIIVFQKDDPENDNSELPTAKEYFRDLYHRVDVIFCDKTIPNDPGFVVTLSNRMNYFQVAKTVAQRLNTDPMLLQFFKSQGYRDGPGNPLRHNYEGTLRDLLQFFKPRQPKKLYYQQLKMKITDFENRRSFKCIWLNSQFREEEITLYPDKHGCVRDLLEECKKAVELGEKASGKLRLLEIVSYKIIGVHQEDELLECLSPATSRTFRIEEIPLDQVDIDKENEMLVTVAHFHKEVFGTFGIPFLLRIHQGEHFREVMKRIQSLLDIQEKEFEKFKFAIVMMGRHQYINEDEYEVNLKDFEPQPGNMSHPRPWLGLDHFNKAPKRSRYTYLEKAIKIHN
USP46, sequence (P62068 whole entry): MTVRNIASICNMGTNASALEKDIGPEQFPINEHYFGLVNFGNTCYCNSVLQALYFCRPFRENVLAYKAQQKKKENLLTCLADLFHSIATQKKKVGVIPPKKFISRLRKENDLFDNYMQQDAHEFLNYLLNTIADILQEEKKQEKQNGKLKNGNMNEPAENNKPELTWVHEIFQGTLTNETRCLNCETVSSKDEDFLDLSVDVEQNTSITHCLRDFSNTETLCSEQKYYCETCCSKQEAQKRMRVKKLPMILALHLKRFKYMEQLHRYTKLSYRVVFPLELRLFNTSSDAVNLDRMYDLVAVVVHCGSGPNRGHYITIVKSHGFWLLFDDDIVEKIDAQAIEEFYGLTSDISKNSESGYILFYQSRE
USP9X, sequence (Q93008 whole entry): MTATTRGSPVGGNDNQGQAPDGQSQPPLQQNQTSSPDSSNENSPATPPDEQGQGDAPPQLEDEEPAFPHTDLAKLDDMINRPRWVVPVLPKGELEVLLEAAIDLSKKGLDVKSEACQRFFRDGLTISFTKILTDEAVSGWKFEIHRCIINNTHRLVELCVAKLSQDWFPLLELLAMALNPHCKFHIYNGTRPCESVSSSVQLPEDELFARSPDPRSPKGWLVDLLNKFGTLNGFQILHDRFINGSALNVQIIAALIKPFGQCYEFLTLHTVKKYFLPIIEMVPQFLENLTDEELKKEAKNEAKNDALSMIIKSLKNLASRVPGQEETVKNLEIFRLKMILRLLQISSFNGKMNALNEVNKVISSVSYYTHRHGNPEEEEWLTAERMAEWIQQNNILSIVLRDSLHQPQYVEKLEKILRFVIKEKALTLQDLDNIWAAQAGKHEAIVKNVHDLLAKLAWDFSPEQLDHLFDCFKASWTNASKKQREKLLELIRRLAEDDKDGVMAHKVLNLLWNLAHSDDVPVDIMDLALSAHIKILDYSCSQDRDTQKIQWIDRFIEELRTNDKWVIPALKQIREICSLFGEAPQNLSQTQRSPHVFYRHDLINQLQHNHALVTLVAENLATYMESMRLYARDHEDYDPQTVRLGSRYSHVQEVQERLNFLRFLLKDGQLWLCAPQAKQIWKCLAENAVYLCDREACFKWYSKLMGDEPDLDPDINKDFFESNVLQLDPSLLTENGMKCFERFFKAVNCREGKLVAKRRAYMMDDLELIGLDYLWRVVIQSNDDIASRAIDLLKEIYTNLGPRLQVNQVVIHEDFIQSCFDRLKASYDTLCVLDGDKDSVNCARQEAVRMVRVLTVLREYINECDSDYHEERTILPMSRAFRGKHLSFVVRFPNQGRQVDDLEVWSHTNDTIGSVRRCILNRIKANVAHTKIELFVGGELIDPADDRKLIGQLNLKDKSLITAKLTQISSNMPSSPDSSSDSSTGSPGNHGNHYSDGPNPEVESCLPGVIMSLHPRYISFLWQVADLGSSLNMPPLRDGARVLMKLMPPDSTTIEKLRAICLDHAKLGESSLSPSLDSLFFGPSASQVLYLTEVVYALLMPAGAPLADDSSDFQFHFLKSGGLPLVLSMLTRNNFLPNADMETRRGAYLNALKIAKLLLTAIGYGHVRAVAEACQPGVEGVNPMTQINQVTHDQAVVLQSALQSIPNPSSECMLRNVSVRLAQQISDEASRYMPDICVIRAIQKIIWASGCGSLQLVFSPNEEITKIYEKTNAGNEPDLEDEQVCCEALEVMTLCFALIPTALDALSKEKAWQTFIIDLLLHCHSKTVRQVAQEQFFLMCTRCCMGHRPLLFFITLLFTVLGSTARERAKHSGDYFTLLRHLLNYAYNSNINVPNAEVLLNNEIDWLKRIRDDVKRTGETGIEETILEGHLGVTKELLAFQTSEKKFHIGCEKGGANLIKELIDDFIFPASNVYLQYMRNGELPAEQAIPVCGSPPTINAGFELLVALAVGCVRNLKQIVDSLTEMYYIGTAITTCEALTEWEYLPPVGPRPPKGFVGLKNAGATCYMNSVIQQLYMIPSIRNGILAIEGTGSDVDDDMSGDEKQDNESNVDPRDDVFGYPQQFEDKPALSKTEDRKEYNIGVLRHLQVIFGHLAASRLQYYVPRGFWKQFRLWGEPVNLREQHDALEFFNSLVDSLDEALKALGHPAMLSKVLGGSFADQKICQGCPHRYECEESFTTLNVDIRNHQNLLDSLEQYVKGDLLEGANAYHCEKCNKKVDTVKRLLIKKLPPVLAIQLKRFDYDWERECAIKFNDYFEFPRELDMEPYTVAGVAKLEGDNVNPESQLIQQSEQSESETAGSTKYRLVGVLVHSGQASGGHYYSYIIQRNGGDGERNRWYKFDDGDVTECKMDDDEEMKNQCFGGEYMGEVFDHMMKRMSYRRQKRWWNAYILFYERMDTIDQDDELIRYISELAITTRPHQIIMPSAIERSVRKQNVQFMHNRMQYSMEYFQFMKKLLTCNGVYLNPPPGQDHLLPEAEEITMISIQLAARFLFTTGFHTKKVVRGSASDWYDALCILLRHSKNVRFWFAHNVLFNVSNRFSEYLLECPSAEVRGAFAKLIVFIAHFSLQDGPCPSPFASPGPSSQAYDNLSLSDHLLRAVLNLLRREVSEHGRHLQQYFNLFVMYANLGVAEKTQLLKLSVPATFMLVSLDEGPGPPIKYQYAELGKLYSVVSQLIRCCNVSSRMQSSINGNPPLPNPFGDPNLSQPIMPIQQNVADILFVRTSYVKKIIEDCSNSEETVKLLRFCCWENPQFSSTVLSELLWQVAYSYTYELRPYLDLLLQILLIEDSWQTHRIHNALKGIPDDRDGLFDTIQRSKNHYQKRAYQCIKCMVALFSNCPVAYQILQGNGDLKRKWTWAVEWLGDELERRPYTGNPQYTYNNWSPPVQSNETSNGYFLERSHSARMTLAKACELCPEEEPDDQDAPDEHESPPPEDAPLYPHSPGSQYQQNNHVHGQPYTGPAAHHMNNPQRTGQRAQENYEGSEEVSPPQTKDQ

Cc1ccc(-c2nnc(C)[nH]2)c(NC(=O)CCl)c1
inactive: [1] 0.00752 | [2] 0.277 | [3] -0.177 | [4] -0.239 | [5] 0.0867 | [6] -0.227 | [7] -0.138 | [8] 0.112 | [9] -0.0335 | [10] -0.138
